# Laboratory results published in PubChem BioAssay AID720724 (Broad Institute, 2013).
# Entries with a potency or affinity are not part of this list. Activity calls are given as the source filed them.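 The calls were made as follows: active = signal falls with a fitted half-maximal dose at most twice the top dose, in every run; inconclusive = steady partial drop, poor fit, or runs disagree; inactive = flat, rising or too weak in every run.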
# Experiment: EF1alpha-driven Renilla reporter with control 3'UTR suppression – Clone20-Shn3RL cells, dual-Glo, cherry-pick, set 2, counter-screen for Shn3 3'UTR targeting project, dose response (AID 720724)
row,Compound,outcome
1,Cc1cc(C(=O)COC(=O)c2ccccc2O)c(C)n1Cc1cccs1,inactive
2,Cc1onc(-c2ccccc2Cl)c1C(=O)N(C)C1CCCCC1,inactive
3,COc1ccccc1NC(=O)Cn1cc(C(=O)C2CC2)c2ccccc21,inactive
4,CCOC(=O)c1cn(CC(=O)Nc2cccc(Cl)c2C)nn1,inactive
5,COc1ccc(OCc2cccc(C(=O)O)c2)cc1,inactive
6,CCc1ccccc1NC(=O)COC(=O)c1c(C)nsc1NC,inactive
7,Cc1cccc(-c2noc(CN(C(=O)C(c3ccccc3)c3ccccc3)C(C)C)n2)c1,inactive
8,O=C(NCCc1ccccc1)c1ccc2c(c1)OCCCO2,inactive
9,CNc1ccccc1C(C)(C)c1cc(-c2cccc(OC)c2)no1,inactive
10,Cn1c(=O)c2c(nc(NCc3ccco3)n2CCc2ccccc2)n(C)c1=O,inactive
11,COc1ccc(CNC(=O)C(C)n2ccc3cc(S(=O)(=O)N4CCCCCC4)ccc32)cc1 (stereo not drawn),inactive
12,CCN(CC)S(=O)(=O)c1ccc(S(=O)(=O)Nc2c(C)nn(C)c2C)cc1,inactive
13,Cc1nc(SCC(=O)Nc2nc3ccccc3s2)c(C#N)c(C)c1C,inactive
14,COc1ccccc1N1CCN(c2ncc(C(=O)N3CCN(c4cccc(Cl)c4)CC3)c3ccccc23)CC1,inactive
15,Cc1ccc2c(c1)nnn2C1CCN(S(=O)(=O)c2ccc(C(=O)N3C(C)CCCC3C)cc2)CC1 (stereo not drawn),inactive
16,Cc1ccc(-c2cn3cc(C)ccc3n2)cc1,inactive
17,CC(C)(C)C(=O)Nc1ccc(NC(=O)c2ccco2)nc1,inactive
18,Cc1c(C)c2ccc(OCC(=O)Nc3ccccn3)c(C)c2oc1=O,inactive
